# CYP2C9 act – CYP2C9 (human) activation; 96,000 tested, 1.4% active; P11712; activation factor at 5 µM; recombinant CYP2C9, luciferin-H conversion, luminescence; stronger effect = higher value; factor 1 = untreated enzyme, 0 = blocked;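 active means activation factor of 2 or more for CYP2C9 at a 5 µM dose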
# D1 allo mod – allosteric modulators of human D1 dopamine receptor. P21728. HEK293 D1, CRE-luciferase, dopamine EC30 potentiation; actives deviate in either direction. B-score at 10 µM. 58,000 tested, 5.9% active. AID 641;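 active means luminescence count or its row- and column-corrected plate score outside the 99.7% band of the plate's sample wells, on either side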
# Target sequence (P21728 whole entry, looked up): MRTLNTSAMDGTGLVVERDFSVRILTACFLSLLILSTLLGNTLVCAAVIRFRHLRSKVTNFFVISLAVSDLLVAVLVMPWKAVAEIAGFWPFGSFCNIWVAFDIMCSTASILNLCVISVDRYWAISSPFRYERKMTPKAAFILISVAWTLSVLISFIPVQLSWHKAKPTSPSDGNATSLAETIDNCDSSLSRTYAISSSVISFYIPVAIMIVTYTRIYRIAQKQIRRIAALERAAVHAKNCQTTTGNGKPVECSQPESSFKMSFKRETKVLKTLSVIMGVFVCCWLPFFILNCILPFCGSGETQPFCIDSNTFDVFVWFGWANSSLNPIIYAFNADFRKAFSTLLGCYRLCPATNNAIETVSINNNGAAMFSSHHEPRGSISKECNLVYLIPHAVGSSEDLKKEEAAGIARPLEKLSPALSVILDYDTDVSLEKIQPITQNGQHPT
# CYP2C19 act – cytochrome P450 2C19 (human) activation | recombinant CYP2C19, luciferin-H EGE luminescence; stronger effect = higher value; 0 = fully inhibited enzyme, 1 = untreated enzyme | activation factor at 5 µM | 96,000 tested, under 10 active | AID 1025;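 active means activation factor of at least 2 at 5 µM in the primary screen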
# CYP2C9 inhib – blocks human cytochrome P450 2C9; P11712; CYP2C9 Supersomes, luciferin-H conversion, luminescence; inhibition, % at 5 µM; 96,000 tested, 20% active; AID 777;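 active means blocking of liver enzyme CYP2C9 beyond about 50% at 5 µM, limit read from the data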
# CYP2C19 inh – human CYP2C19 inhibition; 96,000 tested, 21% active; inhibition, % at 5 µM; P33261; CYP2C19 Supersomes, luciferin-H EGE luminescence, 30 min;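 active means CYP2C19 inhibition above a set limit at 5 µM in the primary screen, cut at about 50% in these data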
# hDAT+cocaine – human DAT dopamine uptake with cocaine, either direction | LLC-PK1 hDAT cells, [14C]-dopamine uptake with cocaine IC80; actives deviate in either direction | Q01959 | B-score at 10 µM | 110,000 tested, 1.3% active | AID 449768;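 active means Z score or B-score, a plate-position-corrected score, falls beyond the plate's 99.7% confidence bounds, in either direction; inactive means both scores lie inside the 99.7% bounds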
# Numbers stand for hits; – = inactive; · = no result given. An excerpt weighted towards active compounds, which were near 28% of everything screened.
SMILES,CYP2C9 act,D1 allo mod,CYP2C19 act,CYP2C9 inhib,CYP2C19 inh,hDAT+cocaine
CCC12CC3CC(C1)CC(C(=O)Nc1nn[nH]n1)(C3)C2,–,–,–,–,–,–
COc1ccc(-c2cn3c(C)c(C(=O)NCc4ccc5c(c4)OCO5)sc3n2)cc1,·,–,·,·,·,–
CCOc1ccccc1C(=O)N(Cc1ccco1)C1CCS(=O)(=O)C1 (stereo not drawn),–,–,–,–,–,–
COC(=O)CN1C(=O)C2(C(C#N)=C(N)Oc3c2c(C)nn3-c2ccccc2)c2ccccc21 (stereo not drawn),·,–,·,·,·,–
Cc1nnc(NC(=O)c2oc3c(ccc4ccccc43)c2C)s1,–,·,–,–,–,–
CC(=O)N1CSCC1C(=O)N1CCN(c2ccc(N3CCOCC3)nn2)CC1 (stereo not drawn),–,–,–,–,–,–
Cc1ccc(F)cc1NC(=O)CCC(=O)c1cccs1,–,·,–,–,89.4,–
Cc1ncc(S(=O)(=O)c2ccc(Cl)cc2)c(-c2ccccc2)n1,–,·,–,–,–,–
CCCC(=O)c1cc(F)c(N2CCN(C(=O)OCC)CC2)cc1C,–,–,–,–,–,–
CCOc1ccc(C2c3c(oc4ccccc4c3=O)C(=O)N2c2ccccn2)cc1OC (stereo not drawn),·,–,·,·,·,·
C=CCNC(=O)C1CCN(S(=O)(=O)c2ccc(Br)cc2)CC1,–,–,–,–,51.1,–
CCOc1cc(S(=O)(=O)N2CCC(c3nc4ccccc4s3)CC2)c(OCC)cc1S(=O)(=O)N1CCCCC1,–,·,–,–,–,–
Cn1c(SCC(=O)N2CCN(c3ccccc3)CC2)nnc1-c1ccncc1,·,·,·,·,·,–
Cn1c(=O)oc2cc(S(=O)(=O)N3CCCC(C(=O)Nc4ccccn4)C3)ccc21 (stereo not drawn),–,·,–,–,–,–
CCOc1ccccc1N(CC(=O)N1CCOCC1)S(=O)(=O)c1ccccc1,–,–,–,76,–,–
Cc1ccc(NC(=O)c2onc(C)c2Cl)cc1,–,·,–,–,–,-2.6
CC(=O)N1CCCc2cc(S(=O)(=O)N3CCc4ccccc4C3)ccc21,–,–,–,–,74.4,–
O=[N+]([O-])c1cc(S(=O)(=O)C(F)(F)F)ccc1Sc1nc2ccccc2s1,–,·,–,50.8,63.0,–
CC(C)OCCCN1C(=O)c2ccccc2C1C(=O)NC1CCCCC1 (stereo not drawn),–,–,–,–,–,–
CCOC(=O)c1[nH]nc(-c2cc(CC)c(O)cc2O)c1-c1cscn1,–,·,–,–,–,–
CCOC(=O)c1ccc2ncc(C(=O)OCC)c(NCCCN3CCOCC3)c2c1,–,–,–,88,83,–
CC(C)c1ccc(SCc2noc(C(=O)NCC3CCCO3)c2C(=O)O)cc1 (stereo not drawn),–,·,–,60.7,–,–
Cc1cc(C(=O)OCC(=O)Nc2ccc(S(=O)(=O)N3CCOCC3)cc2)c(C)o1,–,·,–,72.8,–,–
NC(=O)[C@@H]1CC2(CC(c3cccc(NC(=O)[C@@H]4CCC(=O)N4)c3)=NO2)CN1C(=O)Cc1ccc([N+](=O)[O-])cc1 (stereo partly drawn),·,·,·,·,·,–
CC(OC(=O)CNC(=O)C12CC3CC(CC(C3)C1)C2)C(=O)Nc1ncc(Cl)cc1Cl (stereo not drawn),–,·,–,–,54.0,–
SMILES,CYP2C9 act,D1 allo mod,CYP2C19 act,CYP2C9 inhib,CYP2C19 inh,hDAT+cocaine
CCOC(=O)N1CCC(NC(=O)C2CCCN(Cc3nc(-c4cccc(Cl)c4)oc3C)C2)CC1 (stereo not drawn),–,–,–,54,67,–
Cc1[nH]n(C(C)(C)C)c(=O)c1Sc1ccccc1,–,–,–,–,–,–
Cc1ccc(NC(=O)c2ccc(-c3nn(C)c(=O)c4ccccc34)cc2)c(C)c1,–,·,–,–,–,–
O=S1(=O)CC(NCc2ccccc2)C(Nc2ccccc2)C1 (stereo not drawn),–,–,–,–,86,–
O=c1c2c3c(sc2n(CCN2CCCC2)c(=O)n1Cc1ccco1)CCCCC3,–,–,–,52,–,–
OC(Cn1cncn1)(c1ccccc1)c1ccccc1,–,·,–,76.3,51.0,–
Cc1nc2cc(CO)ccc2n1C,–,–,–,–,–,–
Cc1ccc(C(=O)C(OC(=O)CNS(=O)(=O)c2ccccc2)c2ccccc2)cc1 (stereo not drawn),–,·,–,55,–,–
O=S(=O)(NCC1CCCO1)c1cccc2nsnc12 (stereo not drawn),–,–,–,–,–,–
Cc1nnc(NC(=O)c2ccc(-c3cccc(C(F)(F)F)c3)o2)s1,–,·,–,–,–,–
CCOc1ccc(Cc2c(Cl)nc(N)nc2Cl)cc1,–,·,–,–,52.7,–
CCSc1cc(C2C(C#N)=C(N)OC(C)=C2C(=O)OC)c(C)o1 (stereo not drawn),–,–,–,81,90,–
O=C(CSc1nnc(Cc2ccccc2)o1)NC1CCCCC1,–,–,–,–,52,–
COC(=O)C(NC(=O)c1ccccc1)(Nc1nc(C)cs1)C(F)(F)F (stereo not drawn),–,–,–,–,–,–
O=C(c1ccc(Cl)s1)N1CCN(c2ccccc2)CC1,·,–,·,·,·,–
COC(=O)C1=C(C)OC(N)=C(C#N)C1c1ccsc1 (stereo not drawn),·,·,·,·,·,–
CCOC(=O)CCSc1nc(C)cc(C(F)(F)F)c1C#N,–,·,–,–,61,–
CCn1c(=O)c2cc(C(=O)N3CCN(C(=O)c4ccco4)CC3)sc2c2ccccc21,·,–,·,·,·,–
C=CCn1c(COc2ccccc2)nnc1SCC(=O)Nc1ccc(S(N)(=O)=O)cc1,–,–,–,50.9,–,–
CCOc1cc(C2CC(=O)N3CN(C4CCCCC4)CSC3=C2C#N)ccc1O (stereo not drawn),–,–,–,82,53,–
COC(=O)Oc1c(Br)c(=O)oc2ccccc12,·,–,·,·,·,–
CC(C)(C)c1ccc(-c2cc(C(=O)NNC(=O)Nc3ccccc3)c3ccccc3n2)cc1,–,·,–,81.7,–,–
CCn1c(SCC(=O)c2ccc(Cl)cc2)nnc1-c1cccs1,–,·,–,–,70,–
COC(=O)c1ccc(Sc2ccccc2NS(=O)(=O)c2ccc(NC(C)=O)cc2)nc1,–,·,–,79.5,60.9,–
CC(=O)c1c(C)[nH]c2ccccc2c1=O,–,·,–,–,–,–
SMILES,CYP2C9 act,D1 allo mod,CYP2C19 act,CYP2C9 inhib,CYP2C19 inh,hDAT+cocaine
Cc1ccc(C(=O)c2coc3ccc(O)c(CN4CCN(C)CC4)c23)cc1,–,-3.1,–,–,78,–
CCOC(=O)c1ccc(NC(=O)Nc2ccc(S(N)(=O)=O)cc2)cc1,–,–,–,–,–,–
COc1ccc(OC)c(C(O)c2coc3ccc(O)c(CN(C)C)c23)c1 (stereo not drawn),–,·,–,–,–,–
COc1ccc(NC(=O)CN2CCN(CC(=O)Nc3ccc4c(c3)OCO4)CC2)cc1,–,–,–,–,–,–
COCCn1nnnc1C(c1cc2ccc(C)cc2[nH]c1=O)N(Cc1ccco1)Cc1cccs1 (stereo not drawn),–,–,–,70,–,–
O=C(COC(=O)CCCN1C(=O)c2ccccc2C1=O)Nc1ncc(Cl)cc1Cl,–,–,–,57.1,54.0,–
CC1CCCCN1C(=O)Cn1c(=O)oc2ccccc21 (stereo not drawn),·,–,·,·,·,–
